Data published in PubChem BioAssay.
Results filed as inconclusive are left out. Activity calls are given as the source filed them.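 Rule for the calls, unless noted: active = binding below the plate cutoff, the plate median minus 3 SD, with a reading above zero; inconclusive = below the plate cutoff but reading exactly zero; inactive = the rest.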

What was measured:
[1] = yeast TOR pathway RPL19A-GFP modulators, primary screen, cell-based, S. cerevisiae, multiplex flow cytometry (AID 1862; in the data active = percent of DMSO control GFP below about 86%;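 note: lower values mimic rapamycin by blocking the RPL19A rise seen in DMSO cells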); settings: S. cerevisiae RPL19A-GFP strain, flow cytometry fluorescence, 3 h; at 10 µM; stronger effect = lower value
[2] = modulators of MEP2-GFP levels in yeast, primary screen, S. cerevisiae, multiplex flow cytometry (AID 1867;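 active = GFP response, as percent of the DMSO control, above the screen-wide mean plus 3 SD, about 139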;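 note: median GFP channel fluorescence of barcode-gated MEP2-GFP cells measured by flow cytometry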); settings: S. cerevisiae MEP2-GFP strain, 3 h, at 10 µM, stronger effect = higher value, 100% means same as DMSO wells
[3] = modulators of CIT2-GFP expression in yeast, primary screen, S. cerevisiae, GFP fusion, multiplex flow cytometry (AID 1870;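 active = percent response above a set limit, the screen-wide mean plus 3 SD, cut at about 130% in these data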;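 note: barcoded CIT2-GFP strain pooled with four other GFP strains with rapamycin as positive control; median GFP fluorescence per well over plate mean of DMSO wells so 100% = DMSO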); settings: 3 h, at 10 µM, stronger effect = higher value
[4] = modulators of LAP4-GFP expression in yeast, primary screen, S. cerevisiae, multiplex flow cytometry (AID 1873;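 active = GFP signal, as percent of the solvent control, above the screen mean plus 3 SD, about 149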); settings: 3 h, at 10 µM, stronger effect = higher value
[5] = inhibitors of CD8+ T cell-vesicle binding, pilot screen, LFA-1/ICAM-1 modulator project, MLPCN validation set, flow cytometry (AID 2523;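 active = response below a set limit, under 55% cells CD8-positive and vesicle-bound, and CD8 cells' 90th-percentile brightness under 279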;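 for vesicle binding response: mean PE anti-B7-1 fluorescence of CD8+ cells relative to row control; 100% = QL9-loaded vesicles with DMSO vehicle in the same plate row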); settings: 2C mouse CD8+ T cells, at 7 µM, stronger effect = lower value; double positive events: measured here: CD8+/vesicle+ event percentage
[6] = biological target: Integrin beta-1 (Homo sapiens) + Integrin alpha-4 (Homo sapiens) (UniProt P13612+P05556); assay: inhibition of HUTS-21 binding to VLA-4, pilot screen, VLA-4 allosteric modulator project, U937 cells, HUTS-21 mAb, flow cytometry, validation set (AID 2674;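 active = inhibition above 50%, about 3 SD of the validation set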;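 note: antibody binding induced by the VLA-4 ligand LDV present at three times its Kd; 0% = LDV ligand with antibody and no compound and 100% = antibody without LDV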); settings: HUTS-21 LIBS mAb binding, at 6.7 µM, stronger effect = higher value, binding induced by LDV ligand
Sequence of Integrin beta-1 (Homo sapiens) + Integrin alpha-4 (Homo sapiens) (P05556 whole entry, looked up): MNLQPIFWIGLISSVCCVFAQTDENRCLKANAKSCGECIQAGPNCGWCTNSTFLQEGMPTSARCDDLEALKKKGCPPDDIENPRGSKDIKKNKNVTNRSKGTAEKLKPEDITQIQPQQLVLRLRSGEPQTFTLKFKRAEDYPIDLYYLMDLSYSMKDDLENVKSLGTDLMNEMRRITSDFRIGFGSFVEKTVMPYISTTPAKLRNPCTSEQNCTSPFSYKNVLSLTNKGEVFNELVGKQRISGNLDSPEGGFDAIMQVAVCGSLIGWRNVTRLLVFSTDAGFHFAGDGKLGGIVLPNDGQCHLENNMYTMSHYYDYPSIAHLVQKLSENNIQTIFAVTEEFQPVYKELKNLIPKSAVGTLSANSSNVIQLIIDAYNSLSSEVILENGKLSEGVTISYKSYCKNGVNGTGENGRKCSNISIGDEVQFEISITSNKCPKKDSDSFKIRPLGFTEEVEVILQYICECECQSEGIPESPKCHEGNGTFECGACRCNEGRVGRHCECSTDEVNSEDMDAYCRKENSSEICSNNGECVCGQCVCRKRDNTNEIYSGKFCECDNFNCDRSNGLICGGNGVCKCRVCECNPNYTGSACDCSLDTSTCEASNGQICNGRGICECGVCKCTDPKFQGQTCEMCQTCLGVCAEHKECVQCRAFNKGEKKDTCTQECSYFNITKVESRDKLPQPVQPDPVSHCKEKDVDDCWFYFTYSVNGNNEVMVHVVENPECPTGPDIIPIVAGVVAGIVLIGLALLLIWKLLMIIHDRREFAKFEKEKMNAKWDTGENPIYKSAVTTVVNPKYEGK
Sequence of Integrin beta-1 (Homo sapiens) + Integrin alpha-4 (Homo sapiens) (P13612 whole entry, looked up): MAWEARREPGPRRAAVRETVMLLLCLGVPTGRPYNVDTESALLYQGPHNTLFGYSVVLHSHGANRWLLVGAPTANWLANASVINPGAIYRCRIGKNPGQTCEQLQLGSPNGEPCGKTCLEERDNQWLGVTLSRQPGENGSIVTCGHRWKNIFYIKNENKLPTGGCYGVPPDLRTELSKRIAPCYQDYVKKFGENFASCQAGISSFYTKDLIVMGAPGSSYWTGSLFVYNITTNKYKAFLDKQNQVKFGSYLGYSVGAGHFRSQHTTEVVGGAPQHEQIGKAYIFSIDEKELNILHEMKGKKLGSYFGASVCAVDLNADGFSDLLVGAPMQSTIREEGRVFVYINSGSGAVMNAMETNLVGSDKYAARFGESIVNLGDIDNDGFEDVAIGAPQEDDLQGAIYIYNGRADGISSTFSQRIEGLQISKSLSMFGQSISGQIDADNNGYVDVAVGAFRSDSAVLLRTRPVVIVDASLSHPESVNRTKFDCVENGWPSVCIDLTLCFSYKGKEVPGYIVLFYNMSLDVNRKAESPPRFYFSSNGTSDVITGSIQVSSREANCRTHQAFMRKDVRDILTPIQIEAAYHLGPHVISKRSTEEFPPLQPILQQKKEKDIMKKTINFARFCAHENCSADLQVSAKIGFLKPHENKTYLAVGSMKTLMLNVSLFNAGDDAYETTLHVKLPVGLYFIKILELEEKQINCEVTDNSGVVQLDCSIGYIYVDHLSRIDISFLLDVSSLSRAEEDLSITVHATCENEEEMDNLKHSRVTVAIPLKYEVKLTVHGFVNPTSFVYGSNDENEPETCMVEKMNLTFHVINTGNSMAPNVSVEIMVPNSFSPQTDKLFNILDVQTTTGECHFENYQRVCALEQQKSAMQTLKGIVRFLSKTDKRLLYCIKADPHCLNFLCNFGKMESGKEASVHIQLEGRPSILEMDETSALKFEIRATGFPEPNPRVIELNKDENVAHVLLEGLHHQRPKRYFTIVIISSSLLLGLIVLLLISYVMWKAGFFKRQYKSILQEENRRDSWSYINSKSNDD

[7] = superoxide lowering in aged yeast cells, pilot screen, validation compound set (AID 2706;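 active = superoxide response below 65% of plate, a cut near 3 SD across the whole screen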;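 note: yeast exposed to compound for one week at 30 degrees C before staining; 100% = mean of all compound wells on the same plate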); settings: S. cerevisiae aging, superoxide DHE fluorescence; at 10 µM, stronger effect = lower value
[8] = biological target: Beta-adrenergic receptor kinase 1 (Homo sapiens) (UniProt P25098); assay: GRK2 binders displacing RNA aptamer, biochemical, validation, human GRK2, bead flow cytometry (AID 488806;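 active = aptamer binding inhibition above 30%, about 3 SD of noise from non-fluorescent compounds; inactive = inhibition at or below 30%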); settings: bead-bound GRK2, FAM-aptamer displacement, at 10 µM, stronger effect = higher value
Sequence of Beta-adrenergic receptor kinase 1 (Homo sapiens) (P25098 whole entry, looked up): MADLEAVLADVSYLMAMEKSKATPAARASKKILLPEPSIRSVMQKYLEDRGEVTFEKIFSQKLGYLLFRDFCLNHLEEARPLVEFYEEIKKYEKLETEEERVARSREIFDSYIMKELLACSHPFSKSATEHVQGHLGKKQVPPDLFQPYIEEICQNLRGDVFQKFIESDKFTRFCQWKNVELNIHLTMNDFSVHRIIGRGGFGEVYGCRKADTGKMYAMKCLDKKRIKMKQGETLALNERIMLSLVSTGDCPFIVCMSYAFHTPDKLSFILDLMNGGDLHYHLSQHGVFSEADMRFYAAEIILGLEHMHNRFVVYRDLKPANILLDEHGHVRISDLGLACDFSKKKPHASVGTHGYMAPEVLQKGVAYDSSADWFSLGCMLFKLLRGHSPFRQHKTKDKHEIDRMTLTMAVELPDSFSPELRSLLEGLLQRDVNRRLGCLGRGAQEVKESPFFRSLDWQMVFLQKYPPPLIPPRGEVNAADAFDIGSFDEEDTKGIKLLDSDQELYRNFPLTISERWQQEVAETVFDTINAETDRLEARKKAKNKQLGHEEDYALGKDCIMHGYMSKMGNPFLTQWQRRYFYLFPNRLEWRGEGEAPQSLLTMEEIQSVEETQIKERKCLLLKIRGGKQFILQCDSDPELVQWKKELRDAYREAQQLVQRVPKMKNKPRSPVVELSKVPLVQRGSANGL

[9] = biological target: Beta-2 adrenergic receptor (Homo sapiens) (UniProt P07550); assay: beta2AR agonists driving receptor internalization, pilot screen, cell-based, FAP fluorogen, flow cytometry, validation set (AID 504459;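 active = percent response above 42, roughly 3 SD of non-fluorescent test compounds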;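 note: agonist-driven loss of surface beta2AR via internalization measured by FAP dye flow cytometry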); settings: Am2.2-beta2AR cells, FAP surface receptor flow cytometry; at 10 µM; stronger effect = higher value
Sequence of Beta-2 adrenergic receptor (Homo sapiens) (P07550 whole entry, looked up): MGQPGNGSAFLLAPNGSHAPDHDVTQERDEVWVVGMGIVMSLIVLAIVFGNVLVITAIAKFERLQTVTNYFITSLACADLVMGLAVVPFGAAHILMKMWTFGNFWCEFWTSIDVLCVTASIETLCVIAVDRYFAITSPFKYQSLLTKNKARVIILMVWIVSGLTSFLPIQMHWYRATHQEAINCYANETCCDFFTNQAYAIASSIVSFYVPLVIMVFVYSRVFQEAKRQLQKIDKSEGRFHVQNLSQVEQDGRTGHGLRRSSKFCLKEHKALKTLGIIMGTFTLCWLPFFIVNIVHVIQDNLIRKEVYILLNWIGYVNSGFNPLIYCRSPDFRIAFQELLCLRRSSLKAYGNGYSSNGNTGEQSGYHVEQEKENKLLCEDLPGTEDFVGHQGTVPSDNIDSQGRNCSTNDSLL

[10] = biological target: AP-2 complex subunit beta (Homo sapiens) (UniProt P63010); assay: inhibitors of arrestin peptide binding to AP2, pilot screen, biochemical, validation set, GST-AP2 beads, flow cytometry (AID 504541;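 active = inhibition above 54%, about 3 SD of non-fluorescent compounds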;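 note: AP2 carries R879A mutation and is captured from E. coli lysate; bead-bound FITC arrestin peptide fluorescence measuring arrestin peptide binding to AP2; 0% = DMSO wells and 100% = excess unlabeled arrestin peptide control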); settings: FITC arrestin peptide, at 10 µM, stronger effect = higher value, AP2 beta2 appendage fragment, R879A mutant
Sequence of AP-2 complex subunit beta (Homo sapiens) (P63010 whole entry, looked up, the tested form may be a part, one chain of several): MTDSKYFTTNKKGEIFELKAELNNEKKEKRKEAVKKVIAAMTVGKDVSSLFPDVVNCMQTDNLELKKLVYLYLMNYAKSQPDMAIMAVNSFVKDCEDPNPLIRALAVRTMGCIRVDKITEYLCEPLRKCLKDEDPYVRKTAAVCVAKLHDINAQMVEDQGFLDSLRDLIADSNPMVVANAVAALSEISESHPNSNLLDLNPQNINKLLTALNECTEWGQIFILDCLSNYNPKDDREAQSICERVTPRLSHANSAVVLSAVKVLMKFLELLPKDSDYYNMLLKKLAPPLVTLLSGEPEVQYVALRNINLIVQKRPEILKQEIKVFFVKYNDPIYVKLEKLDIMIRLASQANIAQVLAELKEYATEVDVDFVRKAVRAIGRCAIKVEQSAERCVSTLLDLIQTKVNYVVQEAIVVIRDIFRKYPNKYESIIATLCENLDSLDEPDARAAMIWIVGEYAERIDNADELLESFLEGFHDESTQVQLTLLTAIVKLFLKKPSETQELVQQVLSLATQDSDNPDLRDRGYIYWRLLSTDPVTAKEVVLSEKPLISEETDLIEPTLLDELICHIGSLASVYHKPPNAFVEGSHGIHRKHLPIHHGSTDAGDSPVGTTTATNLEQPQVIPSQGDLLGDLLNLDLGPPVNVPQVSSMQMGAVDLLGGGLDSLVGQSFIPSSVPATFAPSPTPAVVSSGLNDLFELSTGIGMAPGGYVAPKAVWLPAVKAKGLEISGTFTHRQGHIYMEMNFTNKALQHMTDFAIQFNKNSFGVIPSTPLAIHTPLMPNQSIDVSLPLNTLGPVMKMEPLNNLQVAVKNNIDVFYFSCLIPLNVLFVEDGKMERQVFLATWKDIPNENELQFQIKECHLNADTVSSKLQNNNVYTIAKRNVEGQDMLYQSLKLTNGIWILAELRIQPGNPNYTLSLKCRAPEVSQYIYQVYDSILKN

[11] = yeast V-ATPase proton transport modulators, S. cerevisiae, pHLuorin, HTS validation (AID 504600; in the data active = response above about 15%;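 note: plate controls were DMSO for no effect and reference compound for full effect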); settings: S. cerevisiae pHLuorin cytosolic pH, at 10 µM, stronger effect = higher value
[12] = system: anti-desmoglein-3 scFv antibody binding to human DSG3; assay: inhibitors of anti-DSG3 scFv binding to DSG3, pilot screen, biochemical, validation compound set, bead-based, flow cytometry (AID 588368); settings: Protein G beads, DSG3-Fc, scFv-GFP binding, at 10 µM, stronger effect = lower value;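 note: signal is the median channel fluorescence of bead-bound GFP antibody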
[13] = inhibitors of fungal efflux pumps CDR1, CDR2, MDR1, pilot screen, validation compound set, multiplex, phenotypic (AID 588506;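 active = efflux inhibition above 0.42, the validation set average plus 4 SD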;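 note: Nile Red retained in cells so higher fluorescence means more efflux inhibition; 0 = negative control wells and 1 = enniatin B 25 µM full block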); settings: S. cerevisiae pump-expressing triplex, Nile Red efflux flow cytometry; at 10 µM; stronger effect = higher value; the pumps come from Candida albicans
[14] = biological target: ATP-binding cassette sub-family B member 6 (Homo sapiens) (UniProt Q9NP58); assay: ABCB6 transporter inhibitors, pilot screen, K562-ABCB6 cells, flow cytometry, validation set (AID 588550;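 active = inhibition above the screen-wide mean plus 3 SD, about 51%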;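 note: 0% = DMSO wells and 100% = benzethonium chloride 70 µM positive control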); settings: K562-ABCB6 porphyrin accumulation, 1 h, at 10 µM, stronger effect = higher value
Sequence of ATP-binding cassette sub-family B member 6 (Homo sapiens) (Q9NP58 whole entry, looked up): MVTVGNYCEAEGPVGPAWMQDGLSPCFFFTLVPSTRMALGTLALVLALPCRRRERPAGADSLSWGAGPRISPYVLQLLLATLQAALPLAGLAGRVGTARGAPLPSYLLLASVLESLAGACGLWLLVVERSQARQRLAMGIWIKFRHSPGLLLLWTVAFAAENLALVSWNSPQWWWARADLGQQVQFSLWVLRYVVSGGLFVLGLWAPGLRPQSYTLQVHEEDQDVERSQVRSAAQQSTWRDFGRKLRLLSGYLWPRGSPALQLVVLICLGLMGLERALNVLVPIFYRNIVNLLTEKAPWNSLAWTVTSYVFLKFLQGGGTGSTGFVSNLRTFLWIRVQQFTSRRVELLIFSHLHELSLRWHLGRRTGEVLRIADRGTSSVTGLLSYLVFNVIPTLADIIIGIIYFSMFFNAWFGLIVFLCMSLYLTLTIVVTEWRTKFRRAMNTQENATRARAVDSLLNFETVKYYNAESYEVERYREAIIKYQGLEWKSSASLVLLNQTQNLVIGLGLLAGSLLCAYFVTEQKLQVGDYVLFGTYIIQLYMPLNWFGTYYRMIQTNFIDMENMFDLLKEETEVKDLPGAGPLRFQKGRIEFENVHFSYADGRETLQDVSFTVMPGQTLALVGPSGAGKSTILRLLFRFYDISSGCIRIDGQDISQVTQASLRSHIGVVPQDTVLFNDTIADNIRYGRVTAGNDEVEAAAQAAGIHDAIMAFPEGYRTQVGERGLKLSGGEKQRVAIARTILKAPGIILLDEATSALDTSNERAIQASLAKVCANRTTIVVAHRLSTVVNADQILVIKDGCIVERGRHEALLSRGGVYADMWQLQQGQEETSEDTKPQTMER

[15] = promoters of myeloid differentiation in arrested cells, primary screen, cell-based, GFP/MAC1 double positive, flow cytometry, validation set (AID 588685;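 active = differentiation response of at least 50%, scaled between solvent and reference control, from cells with both markers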;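 note: compound exposure lasts four days before antibody staining and flow analysis; 0% = DMSO wells and 100% = 5 µM fulvestrant positive control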); settings: ER-HoxA9 marrow cells, stronger effect = higher value, normalized: vehicle 0, fulvestrant 100
[16] = RPL19A-GFP modulators, yeast TOR pathway, confirmation, cell-based, S. cerevisiae, flow cytometry, cherry picks, mother/daughter gates (AID 2270;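 active = GFP response below 50% of the DMSO control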); settings: S. cerevisiae RPL19A-GFP strain, 3 h, at 10 µM, stronger effect = lower value, 100 = same GFP as DMSO wells
[17] = LAP4-GFP expression modulators in yeast, confirmation, cell-based, cherry picks, flow cytometry, mother/daughter gates (AID 2271;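 active = GFP response above 150% of the DMSO control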;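 note: ratio of sample to DMSO plate mean so 100% equals DMSO level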); settings: S. cerevisiae LAP4-GFP strain, 3 h, at 10 µM, stronger effect = higher value, 100 means same as DMSO control
[18] = modulators of MEP2-GFP levels in yeast, confirmation, S. cerevisiae, flow cytometry GFP, cherry picks (AID 2272;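 active = GFP response above 150% of the DMSO control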;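 note: ratio of well signal to plate DMSO mean so 100% equals DMSO level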); settings: S. cerevisiae MEP2-GFP strain, 3 h, at 10 µM, stronger effect = higher value
[19] = AGP1-GFP expression modulators, hit retest, confirmation, cell-based, flow cytometry, S. cerevisiae, cherry picks (AID 2273;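 active = GFP response above 150% of the DMSO level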;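 note: median GFP channel fluorescence over the whole cell population gate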); settings: S. cerevisiae AGP1-GFP strain, 3 h, at 10 µM
[20] = modulators of CIT2-GFP expression in yeast, confirmation, S. cerevisiae, GFP fusion, cherry picks, mother/daughter gates (AID 2274;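 active = GFP response above 150% of the DMSO level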); settings: S. cerevisiae CIT2-GFP strain, flow cytometry, 3 h, at 10 µM, stronger effect = higher value
[21] = measured here: daughter cell gate
[22] = measured here: mother cell gate
[23] = measured here: daughter cell gate response
[24] = measured here: mother cell gate response

Cc1cc(-c2ccccc2)nnc1NCCN1CCOCC1
active: aptamer binding inhibition [8] 32%
inactive: percent of DMSO control GFP [1] 102% | GFP response vs DMSO [2] 114% | percent response of DMSO control [3] 93.9% | GFP response vs DMSO [4] 74.3% | vesicle binding response [5] 223% | inhibition [6] 0.64% | superoxide response (% of plate) [7] 94.8% | response [9] 2.57% | inhibition [10] -1.22% | response [11] -0.98% | binding (% of control) [12] 109% | efflux inhibition (fraction of control) [13] 0 | inhibition [14] 19% | differentiation response [15] 4.09%
67.8%: double positive events [5]

c1ccc2c(c1)CCCC2C1=NCCN1 (centres undefined)
69.5%: double positive events [5]
inactive: percent of DMSO control GFP [1] 98.2% | percent response of DMSO control [3] 102% | GFP response vs DMSO [4] 108% | vesicle binding response [5] 263% | inhibition [6] -15.6% | superoxide response (% of plate) [7] 82.6% | aptamer binding inhibition [8] -1% | response [9] -24.5% | inhibition [10] -7.04% | response [11] 1.56% | binding (% of control) [12] 101% | efflux inhibition (fraction of control) [13] -0.04 | inhibition [14] 19% | differentiation response [15] 8.8%

O=P(O)(O)CP(=O)(O)O
inactive: percent of DMSO control GFP [1] 91.9% | percent response of DMSO control [3] 90.5% | GFP response vs DMSO [4] 123% | vesicle binding response [5] 178% | inhibition [6] 22.7% | superoxide response (% of plate) [7] 93% | aptamer binding inhibition [8] 0% | response [9] -17.7% | inhibition [10] -22.1% | response [11] -0.51% | binding (% of control) [12] 101% | efflux inhibition (fraction of control) [13] 0 | inhibition [14] -3% | differentiation response [15] 28.5%
61.8%: double positive events [5]

COc1ccc(-c2coc3cc(O)cc(O)c3c2=O)cc1
58.4%: double positive events [5]
inactive: percent of DMSO control GFP [1] 88.2% | GFP response vs DMSO [2] 99.9% | percent response of DMSO control [3] 116% | GFP response vs DMSO [4] 72.6% | vesicle binding response [5] 199% | inhibition [6] 5.49% | superoxide response (% of plate) [7] 106% | aptamer binding inhibition [8] 0% | response [9] -6.34% | inhibition [10] 1.72% | response [11] 1.71% | binding (% of control) [12] 101% | efflux inhibition (fraction of control) [13] -0.28 | inhibition [14] 7% | differentiation response [15] -9.83%

CC1(C)CC(=O)C(C(=O)CCCCC(=O)C2C(=O)CC(C)(C)CC2=O)C(=O)C1
76%: double positive events [5]
inactive: percent of DMSO control GFP [1] 105% | GFP response vs DMSO [2] 114% | percent response of DMSO control [3] 112% | GFP response vs DMSO [4] 91.3% | vesicle binding response [5] 197% | inhibition [6] -6.15% | superoxide response (% of plate) [7] 97.2% | aptamer binding inhibition [8] -1% | response [9] -2.15% | inhibition [10] -8.71% | response [11] -8.22% | binding (% of control) [12] 114% | efflux inhibition (fraction of control) [13] -0.24 | inhibition [14] 14% | differentiation response [15] -2.46%

COc1ccc(C2C3C(C)=NN=C3CC(C)(O)C2C(C)=O)cc1 (centres undefined)
60.7%: double positive events [5]
inactive: percent of DMSO control GFP [1] 99.5% | percent response of DMSO control [3] 97.7% | GFP response vs DMSO [4] 94% | vesicle binding response [5] 265% | inhibition [6] 13.2% | superoxide response (% of plate) [7] 103% | aptamer binding inhibition [8] 6% | response [9] -1.78% | inhibition [10] 12.8% | response [11] 2.14% | binding (% of control) [12] 101% | efflux inhibition (fraction of control) [13] -0.21 | inhibition [14] 3% | differentiation response [15] -18.4%

COc1ccc(CCN(C)CC(=O)Nc2cc(C)nc3ccccc23)cc1OC
71.8%: double positive events [5]
inactive: percent of DMSO control GFP [1] 108% | percent response of DMSO control [3] 104% | GFP response vs DMSO [4] 94% | vesicle binding response [5] 193% | inhibition [6] 10.5% | superoxide response (% of plate) [7] 103% | aptamer binding inhibition [8] 1% | response [9] 7.03% | inhibition [10] -0.03% | response [11] -0.15% | binding (% of control) [12] 96.8% | efflux inhibition (fraction of control) [13] 0.05 | inhibition [14] 5% | differentiation response [15] 5.6%

OCCN(CCO)c1ccc2ccccc2c1
inactive: percent of DMSO control GFP [1] 96.5% | percent response of DMSO control [3] 99.6% | GFP response vs DMSO [4] 96.5% | vesicle binding response [5] 267% | inhibition [6] 0.94% | superoxide response (% of plate) [7] 98.1% | aptamer binding inhibition [8] 2% | response [9] -2.38% | inhibition [10] -3.97% | response [11] 4.81% | binding (% of control) [12] 103% | efflux inhibition (fraction of control) [13] -0.21 | inhibition [14] 10% | differentiation response [15] 5.6%
66.7%: double positive events [5]

Cc1cc(C(C)(C)C)c(O)c(C)c1CC1=NCCN1
inactive: percent of DMSO control GFP [1] 103% | GFP response vs DMSO [2] 116% | percent response of DMSO control [3] 114% | GFP response vs DMSO [4] 94.1% | vesicle binding response [5] 297% | inhibition [6] -29.4% | superoxide response (% of plate) [7] 93.7% | aptamer binding inhibition [8] 1% | response [9] 8.56% | inhibition [10] -0.66% | response [11] 0.6% | binding (% of control) [12] 106% | efflux inhibition (fraction of control) [13] 0.34 | inhibition [14] 12% | differentiation response [15] 7.37%
62.9%: double positive events [5]

Nc1ccc(S(=O)(=O)c2ccccc2)nc1
94.8%: GFP response, % of DMSO [20, 21]
inactive: GFP response vs DMSO [16] 103% | GFP response relative to DMSO [17] 99.8% | GFP response vs DMSO [18] 104% | GFP response, % of DMSO [19] 95.7% | GFP response, % of DMSO [20] 95.2%
99.3%: GFP response relative to DMSO [17, 24]
104%: GFP response vs DMSO [16, 21] | GFP response vs DMSO [16, 22]
98.7%: GFP response relative to DMSO [17, 23]
94.4%: GFP response, % of DMSO [20, 22]

CN(C)c1ccc(N=Cc2nc(-c3ccccc3)oc2OC(=O)c2cccc(Br)c2)cc1
93%: GFP response relative to DMSO [17, 24]
84.2%: GFP response relative to DMSO [17, 23]
inactive: GFP response vs DMSO [16] 96.2% | GFP response relative to DMSO [17] 93.7% | GFP response vs DMSO [18] 94.4% | GFP response, % of DMSO [19] 98.1% | GFP response, % of DMSO [20] 92.2%
89.1%: GFP response vs DMSO [16, 22]
90.4%: GFP response vs DMSO [16, 21]
